# Target: P2RX3
# Assay: pooled miR-30 sensor sort-seq; sequence = guide strand
# Conditions: shRNA
# Note: reference of the scale not given here.
row,Sequence,sensor-assay potency score (higher = more potent)
1,TTGTCCAAGTCGCACACCCAGC,-1.44
2,TTCAGTAACAATCATCTTGGTG,-0.0732
3,TTTCTCAGAAACGCTGTCGAGC,-0.254
4,TACCTGGTAAGCCTTCTCGTGC,-1.6
5,TTCACAACCACCGACTTGGTGG,-0.566
6,TTCACCTTGGTTACCACCGAGG,-0.997

# Target: P2RY12
# Assay: as above
# Conditions: shRNA
row,Sequence,sensor-assay potency score (higher = more potent)
1,TTAACCACAGAGTGCTCTCTTT,-0.668
2,TTGACGTTCACCTTTTTCCTGG,0.386
3,TTATTATTAACTTAGTTGCTTC,-0.642
4,TTATTAACTTAGTTGCTTCTTC,0.717
5,ATTTGGGTCACCACCATCCTGT,-0.843
6,TTAACTTAGTTGCTTCTTCGTC,-0.236
7,TTCACATTCTTGTCTCTCGGCT,-0.666
8,TTCTTGTCTCTCGGCTGCCTGT,-1.33
9,TAAAGTTTGATTTACTCCGGAT,-0.511
10,TAATATTTTTACTTAGCGCTTT,0.117
11,TAATTTACTATTTCATGCCAGA,-0.703
12,TTTCATGCCAGACTAGACCGAA,-0.342

# Target: P2RY4
# Assay: as above
# Conditions: shRNA
row,Sequence,sensor-assay potency score (higher = more potent)
1,TTGACAATGTTCAGTACTCGGC,-0.264
2,TAGGAGTAGAGCAGCTACTGTC,-0.823
3,ATAGCAAACAAGAGTGACCAGG,-0.888
4,TTCCAATAGAAAAGAAAGCGGA,-0.289
5,TAGAGCAGCTACTGTCCTGGGG,0.0671
6,AAGACGACTGTGCAGAGCCTGG,-1.35
7,TAGCGGTGCACGCTGATGCAGG,-1.24
8,TAGAGCACAGGATCCAGGCAGC,-0.928
9,TGAACTTGAAATCCTCATCAAA,-1.05
10,AGTAGAGCAGCTACTGTCCTGG,-1.37
11,TAGCAAACAAGAGTGACCAGGC,0.861
12,TTGAAATCCTCATCAAACCAAC,-1.03

# Target: P2RY6
# Assay: as above
# Conditions: shRNA
row,Sequence,sensor-assay potency score (higher = more potent)
1,TTCTGTAGGAGCTCATGTGGTC,-0.257
2,AGTTGCTTGAAGTTCTCGCGGT,-0.308
3,TTTTGTGAGCACCTTAATGTGG,-0.636
4,TTTAGGGTGTACACGGCCGTGC,-0.557
5,TCGCGGTAGACACAGGTGGTGG,-1.81
6,TAGCGCTGGAAGCTGATGCAGG,-0.775
7,TTTCTGTAGGAGCTCATGTGGT,-1.02
8,ATAGTTGTAGATGAGCAGGGGC,0.421
9,TTGGCATAGAAGAGGAAGCGGA,-1
10,TTCTCGCGGTAGACACAGGTGG,-0.894

# — the OligoGym collection
